# Results: PubChem BioAssay (EPA / NIEHS)
# Records with an inconclusive call do not appear. Active and inactive are the calls of the source. How the source made its calls: active means hit-call score of the fitted dose curve at least 0.9, where 1 is the maximum; inconclusive means response in the unintended direction; inactive means score below 0.9.
# Molecular target: rat Peripheral-type Benzodiazepine Receptor (PBR), Tspo (gene 24230) (UniProt P16257)
# Assay: NVS_MP_rPBR: NovaScreen (NVS) Membrane Protein Assay for rat Peripheral-type Benzodiazepine Receptor (PBR) (AID 2283335)
# Outline: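 Rat kidney membranes; radioligand binding with displacement, filter-based scintillation counting, 1 h incubation. Primary screen in duplicate at 25 uM, actives followed in concentration series; loss of binding vs DMSO.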
# Chain of rat Peripheral-type Benzodiazepine Receptor (PBR), Tspo (gene 24230) (P16257 whole entry, looked up): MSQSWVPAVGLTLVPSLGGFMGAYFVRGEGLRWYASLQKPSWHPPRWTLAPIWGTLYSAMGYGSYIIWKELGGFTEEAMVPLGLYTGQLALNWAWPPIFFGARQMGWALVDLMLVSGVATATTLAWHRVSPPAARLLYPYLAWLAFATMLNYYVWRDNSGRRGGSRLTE
SMILES,AC50,outcome
Cc1ccc(S(=O)(=O)Oc2ccc(N=Nc3ccc(-c4ccc(N=Nc5c(O)ccc6cc(S(=O)(=O)O)cc(S(=O)(=O)O)c56)c(C)c4)cc3C)cc2)cc1,0.118 µM (active),–
COc1ccc(N=Nc2cc(C)c(N=Nc3ccc(S(=O)(=O)O)cc3)cc2OC)cc1,0.0418 µM (active),–
c1ccc(Oc2ccccc2)cc1,–,inactive
CCCCCCCCCCCCCCCC(=O)OC/C=C(C)/C=C/C=C(C)/C=C/C1=C(C)CCCC1(C)C,–,inactive
O=C1OC[C@H](Cc2cccc(O)c2)[C@H]1Cc1cccc(O)c1,5.43 µM (active),–
CN(C)C(=O)Nc1ccc(Oc2ccc(Cl)cc2)cc1,5.74 µM (active),–
CCCCN(CCCC)C(=O)N(CCCC)CCCC,10.4 µM (active),–

# Molecular target: chimpanzee Androgen Receptor (AR), AR (gene 747460) (UniProt O97775)
# Assay: NVS_NR_cAR: NovaScreen (NVS) Nuclear Receptor Binding Assay for chimpanzee Androgen Receptor (AR) (AID 2283346);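 further: radioligand displacement from AR measured by scintillation counting in a cell-free assay; a loss of bound radioligand signal versus DMSO counts as binding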
# Outline: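 Radioligand binding to chimpanzee AR expressed in Sf9/Sf21 cells, cell-free, measured 72 h after dosing by lysate-based scintillation counting. Loss of signal vs DMSO; initial duplicate screen at 25 uM, actives retested in concentration series.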
# Chain of chimpanzee Androgen Receptor (AR), AR (gene 747460) (O97775 whole entry, looked up): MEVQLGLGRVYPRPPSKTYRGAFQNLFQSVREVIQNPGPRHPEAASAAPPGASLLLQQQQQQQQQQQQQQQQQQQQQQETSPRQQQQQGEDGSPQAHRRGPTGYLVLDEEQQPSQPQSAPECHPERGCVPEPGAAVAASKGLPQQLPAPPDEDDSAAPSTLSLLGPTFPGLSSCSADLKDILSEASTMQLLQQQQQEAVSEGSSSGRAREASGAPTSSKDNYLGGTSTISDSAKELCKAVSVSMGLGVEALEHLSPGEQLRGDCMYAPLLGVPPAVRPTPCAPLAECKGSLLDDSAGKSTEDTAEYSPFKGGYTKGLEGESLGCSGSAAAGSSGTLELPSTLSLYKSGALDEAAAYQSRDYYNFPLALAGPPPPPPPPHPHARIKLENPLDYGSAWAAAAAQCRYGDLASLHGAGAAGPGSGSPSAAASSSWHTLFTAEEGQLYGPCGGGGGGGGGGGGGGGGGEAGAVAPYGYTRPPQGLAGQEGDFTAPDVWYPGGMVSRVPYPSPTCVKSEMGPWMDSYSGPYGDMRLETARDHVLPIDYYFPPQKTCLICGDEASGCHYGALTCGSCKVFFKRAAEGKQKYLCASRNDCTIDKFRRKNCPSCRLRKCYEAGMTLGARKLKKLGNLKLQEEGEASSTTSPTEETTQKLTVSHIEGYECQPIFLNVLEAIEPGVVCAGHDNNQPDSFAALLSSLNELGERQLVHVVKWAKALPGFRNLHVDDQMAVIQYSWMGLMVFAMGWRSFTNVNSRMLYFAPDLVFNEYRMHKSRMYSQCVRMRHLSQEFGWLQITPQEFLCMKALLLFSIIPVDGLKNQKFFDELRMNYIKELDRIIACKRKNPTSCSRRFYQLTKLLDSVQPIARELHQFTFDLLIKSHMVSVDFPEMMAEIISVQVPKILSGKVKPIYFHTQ
SMILES,AC50,outcome
Cc1ccc(S(=O)(=O)Oc2ccc(N=Nc3ccc(-c4ccc(N=Nc5c(O)ccc6cc(S(=O)(=O)O)cc(S(=O)(=O)O)c56)c(C)c4)cc3C)cc2)cc1,5.44 µM (active),–
CN1CCOCC1,–,inactive
COc1ccc(N=Nc2cc(C)c(N=Nc3ccc(S(=O)(=O)O)cc3)cc2OC)cc1,25 µM (active),–
O=C1OC[C@H](Cc2cccc(O)c2)[C@H]1Cc1cccc(O)c1,4.16 µM (active),–
O=CCc1ccccc1,–,inactive
CCCCCCCCC=CCCCCCCCC1=NCCN1CCO,35.8 µM (active),–
